# According to the supplement of paper PMC7530171:
# “And” between values parts separate entries of the source, which are not always exact repeats. Equal values may be shown once. Where a name gives a salt, the structure may show the parent alone. ± gives the standard deviation.
# Test system: THP-1 macrophages infected with Mycobacterium tuberculosis H37Rv
# Assay: intracellular M.tb growth inhibition relative to DMSO (0) and 4 uM bedaquiline (100); higher = stronger inhibition of intracellular bacterial growth
# Conditions: 10 µM; 4 days
# Protocol: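 OICR kinase inhibitor library screened in duplicate at 10 uM against THP-1 macrophages (PMA-differentiated) infected with M. tuberculosis H37Rv-pTEC27 (tdTomato RFP), 4 days at 37 C. Rows with complete host cell loss (placeholder inhibition 0, cell loss 100) were removed.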
row,Compound,intracellular M.tb growth inhibition
1,Cc1ccc(S(=O)(=O)Nc2nc3ccccc3nc2Nc2ccc3nsnc3c2)cc1,-56.4 ± 99%
2,Cc1cc(Nc2nc(N[C@@H](C)c3ccc(F)cc3)c(C#N)cc2F)n[nH]1,-124 ± 150%
3,Cc1cc(C=C2C(=O)C=CC2=O)cc(C)c1O,-63.7 ± 80%
4,COc1cccc2cc(-c3nc([C@H]4CC[C@H](C(=O)O)CC4)n4ncnc(N)c34)[nH]c12 [OSI-027 hydrochloride],-318 ± 370%
5,Nc1nccc(Oc2ccc(NC(=O)c3c[nH]cc(-c4ccc(F)cc4)c3=O)cc2F)c1Cl,37 ± 33%
6,Nc1ccc(-c2cccc3c(=O)cc(N4CCOCC4)oc23)cc1,-49 ± 35%
7,COc1cc(Nc2c(C#N)cnc3cc(OCCCN4CCN(C)CC4)c(OC)cc23)c(Cl)cc1Cl [Bosutinib],109 ± 1.8%
8,CO[C@@H]1[C@H](N(C)C(=O)c2ccccc2)C[C@H]2O[C@]1(C)n1c3ccccc3c3c4c(c5c6ccccc6n2c5c31)C(=O)NC4,60.7 ± 13%
9,CC(C)[C@H](CO)Nc1nc(Nc2ccc(C(=O)O)c(Cl)c2)c2ncn(C(C)C)c2n1 [Purvalanol B],2.54 ± 10%
10,COc1ccc(S(=O)(=O)N(C(C)=O)c2ccccc2/C=C/c2cc[n+]([O-])cc2)cc1,-316 ± 310%
11,CN(C)c1ccc(/C=C2/C(=O)Nc3ccccc32)cc1,5.91 ± 3.3%
12,COc1cc(N2CCC(N3CCN(C)CC3)CC2)ccc1Nc1ncc(Cl)c(Nc2ccccc2S(=O)(=O)C(C)C)n1,-4.08 ± 19%
13,CN(C)S(=O)(=O)c1ccc2c(c1)/C(=C/c1cc3c([nH]1)CCCC3)C(=O)N2,-51.7 ± 62%
14,Nc1cc(C(F)(F)F)c(-c2cc(N3CCOCC3)nc(N3CCOCC3)n2)cn1,-76.8 ± 110%
15,COc1cc2c(Nc3ccc(NC(=O)c4ccccc4)cc3)ncnc2cc1OCCCN1CCOCC1,-10.1 ± 48%
16,COc1cc(OC)c(C=C2C(=O)Nc3ccccc32)c(OC)c1,4.9 ± 6.5%
17,Cc1[nH]c(/C=C2\C(=O)Nc3ccccc32)c(C)c1CCC(=O)O,6.44 ± 30%
18,Cc1nc(Nc2ncc(C(=O)Nc3c(C)cccc3Cl)s2)cc(N2CCN(CCO)CC2)n1 [Dasatinib],47.9 ± 35%
19,CN(C)Cc1cccc(N=C(c2ccccc2)c2c(O)[nH]c3cc(C(=O)N(C)C)ccc23)c1,-213 ± 320%
20,Cn1cncc1[C@@](N)(c1ccc(Cl)cc1)c1ccc2c(c1)c(-c1cccc(Cl)c1)cc(=O)n2C [Tipifarnib],3.85 ± 56%

row,Compound,intracellular M.tb growth inhibition
1,CN(C)CCOc1cc(-c2cn[nH]c2)ccc1NC(=O)C1COc2ccccc2O1 (stereo not given),-97.9 ± 79%
2,COc1cc(C[C@H]2C(=O)OC[C@@H]2Cc2ccc(OC)c(OC)c2)ccc1O [Arctigenin],46 ± 8.1%
3,Oc1ccc(-c2nc(-c3ccc(F)cc3)c(-c3ccncc3)[nH]2)cc1,8.19 ± 7.9%
4,Cc1ccccc1C(=O)c1ccc(Nc2ccc(Br)cc2N)cc1Cl,20.1 ± 14%
5,CC(NC(=O)C(C#N)=Cc1ccc(O)c(O)c1)c1ccccc1 (stereo not given) [Tyrphostin B44],-7.66 ± 34%
6,Cn1cnc2c(NCc3ccccc3)nc(NCCO)nc21 [Olomoucine],-10.5 ± 23%
7,Cc1cc(C(=O)N2CCN(c3cccc(Cl)c3)CC2)n(-c2ccccc2)n1,-17.5 ± 0.18%
8,CN1CCC(CNc2ccc3ncc(-c4cccc(OC(F)(F)F)c4)n3n2)CC1,89.1 ± 24%
9,CCN(CC)CCCCN1c2ccccc2Oc2ccc(Cl)cc21 [10-DEBC hydrochloride],123 ± 1.9%
10,O=C(NC1CCNCC1)c1n[nH]cc1NC(=O)c1c(Cl)cccc1Cl,29.6 ± 42%
11,O=S(=O)(c1cccc2cnccc12)N1CCCNCC1 [Fasudil HCl],6.96 ± 7.6%
12,Nc1ncnc2n[nH]c(Nc3ccc(F)cc3)c12,-2.38% and 4.47%
13,Cc1c[nH]c(/C=C2\C(=O)Nc3ccccc32)c1CCC(=O)O,27.3 ± 23%
14,N#C/C(=C(/N)Sc1ccc(N)cc1)c1ccccc1C(F)(F)F,5.44 ± 36%
15,N#C/C(=C\c1ccc(O)c(O)c1)C(=O)NCc1ccccc1,9.47 ± 28%
16,CCN(CC)CCNC(=O)c1c(C)[nH]c(/C=C2\C(=O)Nc3ccc(F)cc32)c1C [Sunitinib Malate],-45.8 ± 29%
17,Nc1ncnc(Nc2ccc(OCc3ccccc3)c(Cl)c2)c1/C=N/OCCN1CCOCC1,55.9 ± 12%
18,O=C1C(Cl)=C(NCCN2CCOCC2)C(=O)c2ncccc21,-3.64 ± 5.1%
19,CC1=C(C(=O)Nc2cc3cn[nH]c3cc2F)C(c2ccc(C(F)(F)F)cc2)CC(=O)N1 (stereo not given),-101 ± 100%
20,CN(C)C/C=C/C(=O)Nc1cc2c(Nc3ccc(F)c(Cl)c3)ncnc2cc1O[C@H]1CCOC1,18.3 ± 3%
